# Assay outcomes deposited in PubChem BioAssay by several laboratories.
# eIF4E 4G PPI: blocks eIF4E binding to eIF4G; P63073+Q04637; TR-FRET eIF4E-eIF4GI(517-606) binding, 2 h; inhibition, % at 21.7 µM; hit rate 0.37% among 220,000; AID 782;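 active = inhibition above about 30%, limit read from the data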;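 note: 0% = full FRET control wells and 100% = background wells lacking eIF4GI fragment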
# Target sequence (P63073 whole entry, looked up, the tested form may be a part): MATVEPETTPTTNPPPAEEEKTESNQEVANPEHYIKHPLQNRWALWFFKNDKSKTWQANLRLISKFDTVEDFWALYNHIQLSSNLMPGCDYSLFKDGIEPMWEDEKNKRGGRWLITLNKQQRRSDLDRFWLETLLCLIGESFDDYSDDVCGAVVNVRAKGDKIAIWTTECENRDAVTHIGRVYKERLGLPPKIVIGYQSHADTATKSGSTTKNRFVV
# Target sequence (Q04637 whole entry, looked up, the tested form may be a part): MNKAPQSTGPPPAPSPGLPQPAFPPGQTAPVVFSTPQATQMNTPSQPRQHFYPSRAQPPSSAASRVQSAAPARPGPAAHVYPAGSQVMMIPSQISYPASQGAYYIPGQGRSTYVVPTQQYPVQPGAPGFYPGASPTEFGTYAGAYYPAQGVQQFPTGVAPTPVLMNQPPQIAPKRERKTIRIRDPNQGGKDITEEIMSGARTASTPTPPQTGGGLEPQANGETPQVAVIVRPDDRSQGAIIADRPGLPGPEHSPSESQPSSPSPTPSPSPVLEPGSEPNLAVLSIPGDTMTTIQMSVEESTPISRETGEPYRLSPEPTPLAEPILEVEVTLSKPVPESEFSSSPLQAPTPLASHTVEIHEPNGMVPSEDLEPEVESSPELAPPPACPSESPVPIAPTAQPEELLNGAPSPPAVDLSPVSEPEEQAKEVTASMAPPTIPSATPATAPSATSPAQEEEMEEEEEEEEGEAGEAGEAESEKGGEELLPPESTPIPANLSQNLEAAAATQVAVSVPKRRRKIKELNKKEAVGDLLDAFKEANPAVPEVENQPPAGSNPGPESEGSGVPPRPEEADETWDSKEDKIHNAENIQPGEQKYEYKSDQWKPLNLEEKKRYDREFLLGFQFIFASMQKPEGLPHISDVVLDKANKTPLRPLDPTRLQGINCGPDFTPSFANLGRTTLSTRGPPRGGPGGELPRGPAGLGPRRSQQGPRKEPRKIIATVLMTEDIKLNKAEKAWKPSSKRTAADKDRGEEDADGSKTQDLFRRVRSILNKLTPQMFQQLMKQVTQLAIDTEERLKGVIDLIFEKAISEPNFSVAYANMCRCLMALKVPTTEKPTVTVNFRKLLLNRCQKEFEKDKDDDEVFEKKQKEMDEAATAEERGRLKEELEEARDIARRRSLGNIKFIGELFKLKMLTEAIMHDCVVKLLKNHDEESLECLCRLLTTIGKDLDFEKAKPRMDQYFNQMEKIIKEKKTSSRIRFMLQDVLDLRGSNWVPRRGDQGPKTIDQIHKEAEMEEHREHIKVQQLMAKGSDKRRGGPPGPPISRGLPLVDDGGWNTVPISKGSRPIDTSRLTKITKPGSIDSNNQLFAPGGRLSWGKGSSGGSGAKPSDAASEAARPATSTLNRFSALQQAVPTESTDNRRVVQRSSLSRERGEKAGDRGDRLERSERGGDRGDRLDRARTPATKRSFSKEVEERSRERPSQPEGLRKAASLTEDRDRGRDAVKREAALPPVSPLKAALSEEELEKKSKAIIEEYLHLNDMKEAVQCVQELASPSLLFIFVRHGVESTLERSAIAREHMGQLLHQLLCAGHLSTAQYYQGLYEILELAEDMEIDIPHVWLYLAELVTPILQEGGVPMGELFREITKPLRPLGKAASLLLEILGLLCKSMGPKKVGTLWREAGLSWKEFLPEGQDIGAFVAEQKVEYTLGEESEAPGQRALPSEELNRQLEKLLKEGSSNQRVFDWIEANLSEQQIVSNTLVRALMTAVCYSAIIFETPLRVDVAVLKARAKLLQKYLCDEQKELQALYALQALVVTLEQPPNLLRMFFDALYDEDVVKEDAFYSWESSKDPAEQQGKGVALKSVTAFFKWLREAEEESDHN
# PABP1 MLLE inh: inhibitors of microRNA-mediated deadenylation, human PABP1 MLLE binding. P11940. GST-MLLE / FITC-PAM2 fluorescence polarization. inhibition, % at 20 µM. hit rate 0.36% among 360,000; in the data active = inhibition above about 35%, passing the limit was not always enough;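 note: plate controls were DMSO wells with GST-MLLE for no effect and wells lacking GST-MLLE protein for full effect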
# eIF4H inh: inhibitors of RNA binding by human eIF4H; AID 2012; hit rate 0.94% among 290,000; inhibition, % at 35 µM; eIF4H fluorescence polarization binding assay;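 note: calls also rest on retests at 20 µM and on dose response follow-up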
# PERK inhibitor: inhibitors of human PERK kinase; Q9NZJ5; hit rate 0.17% among 220,000; inhibition, % at 5.6 µM; CHO PERK-DD fusion, SEAP luminescence translation reporter;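 active = inhibition above the mean inhibition of all tested compounds plus 3 SD, set separately per screening campaign, cut at about 2.9% in these data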;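 note: PERK kinase domain activated by AP20187 dimerizer at 100 nM; 0% = DMSO with dimerizer and 100% = rapamycin at 8.4 µM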
# PABP polyA inh: blocks human PABP binding to poly(A) RNA. fluorescence polarization. P11940. AID 2014. hit rate 1% among 290,000. inhibition, % at 35 µM;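 note: calls also rest on retests at 20 µM and on dose response follow-up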
# * hit, by the source's call; ? = inconclusive; · = no result shown; + = active, no number; [ ] = another dose, or the depositor's remark. Hits are enriched below; roughly 1.6% of the tested compounds scored in any of these assays. Unless noted, the rule behind the calls is not given here.
SMILES,eIF4E 4G PPI,PABP1 MLLE inh,eIF4H inh,PERK inhibitor,PABP polyA inh
S=c1[nH]nc(-c2ccc(Cl)cc2)n1/N=C/C=C/c1ccco1,0,-11,83*,1,80*
Cc1ccc(C(=O)c2nccn2C)cc1C,·,8,-3,·,7
CN(C)c1ccc(CCc2ccc(N)cc2)cc1,·,1,·,·,·
Cc1n[nH]c(=O)nc1NCCN(C)C,-7,3,-7,3.5*,-16
CC(=O)c1sc(N2CCOCC2)nc1-c1ccccc1,0,0,-6,1,-7
CN(C)N1C(=O)/C(=C/c2ccco2)SC1=Nc1ccccc1,·,11,·,·,·
O=C(CCl)Nc1ccc(N=Nc2ccccc2)cc1,15,-6,+,1,62
O=C(CC1C(=O)NCCN1Cc1ccc(Cl)c(F)c1)NCC1CCOCC1 (stereo not drawn),90*,16,14,1,8
COc1ccc(Nc2nc3ccccc3nc2C)cc1,4,-28,61*,0,62*
C1CC2CN(c3nc4nonc4nc3N3CCSCC3)CCN2C1 (stereo not drawn),4,52*,60,0,28
CC(=O)Nc1ccc(NC(=O)C(C)n2nc([N+](=O)[O-])c(Br)c2C)cc1 (stereo not drawn),-7,-1,-2,0,-1
CCN(CC(=O)NC1CCS(=O)(=O)C1)c1ccc([N+](=O)[O-])cc1C#N (stereo not drawn),·,-2,·,·,·
CCN(C(=O)COC(=O)c1ccc([N+](=O)[O-])o1)C1CCCCC1,·,1,·,·,·
N#C/C(=C\c1sc(N2CCOCC2)nc1-c1ccccc1)C(=O)Nc1cccc2ccccc12,45*,·,55*,0,+
CCn1c(C)nc2cc(C(=O)NNC(=S)NC(=O)c3ccccc3)ccc21,-5,20,-1,1,65*
Cc1ccccc1-c1cc2nc(C)c(Cl)c(=O)n2[nH]1,·,11,·,·,·
CN(Cc1cccnc1)Cc1c(C(=O)N2CCc3ccccc3C2)nc2ccc(Cl)cn12,1,13,80,0,37*
COc1c(F)c(F)c(C(=O)Nc2ccc(-c3nc4ccccc4[nH]3)cc2)c(F)c1F,-4,8,-2,1,20
COc1nccnc1NS(=O)(=O)c1ccc(NC(=S)NC(=O)c2ccc(F)cc2)cc1,7,49*,-4,0,13
O=C1NC(=S)N/C1=C/c1cccn1-c1ccc([N+](=O)[O-])cc1,23,-6,84*,0,6.9*
CN(C)c1nc(N2CCN(c3ccc(F)cc3)CC2)c(C#N)c(=O)o1,2,4,-11,1,9
NC(=S)N/N=C/c1ccc(/C=N/NC(N)=S)cc1,0,-22,3,3.5*,2
O=[N+]([O-])c1cc(Br)c(O)c(/C=N/Nc2nnnn2-c2cccc3ccccc23)c1,44*[fluorescence artefact?],-16,49,1,17
O=C(NCc1ccco1)c1ccc(S(=O)(=O)N2CCCCC2)cc1,-3,6,-7,0,-9
Clc1ccc(OCCCn2cncn2)cc1Cl,93*[fluorescence artefact?],-3,0,1,8
SMILES,eIF4E 4G PPI,PABP1 MLLE inh,eIF4H inh,PERK inhibitor,PABP polyA inh
COc1ccc(O)c(N)c1,7,·,96*,1,+
COc1ccc(N(CC(=O)NCc2ccccc2)C(=O)CCC(=O)Nc2cc(C)ccn2)c(OC)c1,88*,12,1,0,-2
Cc1ccc(C)c(NC(=O)CSc2ccc(-c3cccs3)nn2)c1,2,9,22*,1,120*
CC(=O)OCC1OC(n2c(S)c(C#N)c(-c3ccccc3)c(C#N)c2=O)C(OC(C)=O)C(OC(C)=O)C1OC(C)=O (stereo not drawn),·,-28,·,·,·
O=C(Nc1nc(-c2ccccc2)cs1)c1ccco1,66*,-9,3,-2,-1
Cc1ccc(-c2cc[n+](Cc3ccccc3)cc2)cc1,11,-9,-2,0,2
CC1(C(=O)NS(=O)(=O)c2ccccc2Cl)CCN1C(=O)C1CCCCC1 (stereo not drawn),·,-12,·,·,·
COc1cc(NC(C)C(=O)N2CC(C)OC(C)C2)cc(OC)c1 (stereo not drawn),-2,2,?,-1,51*
O=C(Nc1ccc(CN2CCOCC2)cc1)c1ccc(-c2ccc(Cl)cc2Cl)o1,95*,-14,-9,-1,-2
CC(C)CC1C(C#N)=C(N)Oc2n[nH]c(-c3cccs3)c21 (stereo not drawn),-2,2,-5,-1,2
CC(C)Oc1cc(F)ccc1-c1cc(C(=O)NCCCn2ccnc2)[nH]n1,·,1,·,·,·
CCCCCCCCCCCCCCCC[n+]1cccc(C(=O)N(CC)CC)c1,77*[fluorescence artefact?],-5,9,0,5
COC(=O)/C=C1\SC(=NC(=O)c2ccc(C)cc2)NC1=O,-4,40*,32,0,-6
COc1cccc2c(=O)n(CC(=O)Nc3ccc(F)cc3)ccc12,0,0,-10,0,-8
O=C(/C=C/c1cccc(Cl)c1Cl)OCC(=O)N1CCOCC1,·,-1,·,·,·
C=C(C)Cn1c(C2CC(=O)N(Cc3ccccc3)C2)nc2ccccc21 (stereo not drawn),·,6,-2,·,2
O=C(O)C/C(=C\c1ccc2c(c1)OCO2)c1nc2ccccc2s1,·,-11,5,·,8
COC(=O)C=C1CCC2C3CC(F)C4(O)CC(=O)CCC4(C)C3C(=O)CC12C (stereo not drawn),·,2,·,·,·
C=CCOc1ccc(CNc2ccc3[nH]c(=O)[nH]c3c2)cc1OC,11,-6,104*,0,9.0*
S=C(NCc1ccccn1)Nc1ccc(Br)cc1Cl,-1,39*,-4,0,-2
CCc1ccc(NSc2ccccc2[N+](=O)[O-])cc1,0,13,-16,3.2*,0
O=C(NN=C1CCN(Cc2ccccc2)CC1)c1cc2ccccc2cc1O,9,4,97*,1,3.6*
COc1ccccc1C1Nc2cccc3cccc(c23)N1,0,13,?,0,?
CCCCn1c(NC(=O)c2ccco2)c(S(=O)(=O)c2ccc(C)cc2)c2nc3ccccc3nc21,5,-75,10,-1,-6
CCN(CC)c1ccc(/C=N/N2CCN(c3ccccn3)CC2)cc1,12,-4,-7,3.0*,1
SMILES,eIF4E 4G PPI,PABP1 MLLE inh,eIF4H inh,PERK inhibitor,PABP polyA inh
c1cc2c3c(cccc3c1)NC1(CCCC1)N2,·,43*,·,·,·
O=C(c1cccc(S(=O)(=O)NCc2ccccc2)c1)N1CCN(c2cccc(C(F)(F)F)c2)CC1,·,12,16,·,55*
CCN(C(=O)CSc1nnc(-c2cccc(Cl)c2)n1N)c1c(N)n(Cc2ccccc2)c(=O)[nH]c1=O,·,27,·,·,·
CC(C)Cn1c(N)c(C(=O)COC(=O)c2cc(-c3ccccc3)nc3ccccc23)c(=O)n(C)c1=O,-1,-21,-3,0,-3
CCOC(=S)N/C(=N\S(C)(=O)=O)c1ccccc1,2,39*,-8,0,-6
COc1ccccc1N(CC(=O)NCCc1ccccc1)C(=O)CCC(=O)Nc1cc(C)ccn1,·,0,4,·,12
CCC(=O)N(c1nnc(SCC(=O)Nc2ccccc2Cl)s1)C1CC1,·,-6,·,·,·
Cc1nn(C)c(C(=O)NC(=S)Nc2ccccc2Br)c1Cl,·,40,-4,·,4
COCc1ccccc1C1=CC(=O)C[C@H](c2ccc(F)cc2)C1,·,9,·,·,·
O=C(O)CCn1c(-c2ccccn2)nc2ccccc21,·,-4,91*,·,15
CCn1c(NC(=O)Nc2cccc(C)c2C)cc2sccc21,1,-10,87*,0,90*
